Results on 57 compounds are retold here after PubChem BioAssay AID1224921 (Broad Institute, 2016).

SMILES strings stand for the structures. The campaign covered roughly 1,400 compounds. About 350 (25%) were called active. Inconclusive results (about 2%) are left out. The list is a sample of the results. Potency and affinity values are given separately. Unmarked numbers belong to inactive results. The rule behind the calls is not given here.

The nature of the assay: C. difficile growth inhibition, confirmation, 4-point retest (AID 1224921).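 Note: plate controls were DMSO wells for no effect and levofloxacin 16 µg/mL wells for full effect.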 The settings on record: Clostridioides difficile clinical isolate growth, OD600, 24 h, stronger effect = lower value; at 30 µM unless noted.
`CCCC#Cc1ccc2c(c1)O[C@@H](CN(C)C(=O)c1ccccc1F)[C@@H](C)CN([C@@H](C)CO)S2(=O)=O`: the max activity was 23.4%.
The same measure for `C[C@@H]1CN([C@@H](C)CO)C(=O)Cc2cc(NC(=O)c3ccncc3)ccc2O[C@H]1CN(C)Cc1ccc(Cl)c(Cl)c1`: 36.8% [at 8 µM]; for `COc1ccc(CNC(=O)C[C@H]2CC[C@H](NC(=O)c3cccc(F)c3)[C@@H](CO)O2)cc1`: -5.36% [at 1.95 µM]; for `C[C@H]1CCCCO[C@H](CN(C)Cc2ccc3c(c2)OCO3)[C@@H](C)CN([C@@H](C)CO)C(=O)c2cc(NC(=O)Nc3ccc(F)cc3)ccc2O1`: 29.6%.
The value for `O=C(NCCc1ccccc1)[C@@H]1[C@@H](CO)[C@@H]2Cn3c(cccc3=O)[C@H]1N2C(=O)C1CC1` was -6.59%; that for `CCCN1C[C@H](C)[C@@H](OC)CN(C)C(=O)c2ccc(NC(=O)Nc3c(C)noc3C)cc2OC[C@H]1C` was 6.66%.
The value for `CO[C@H]1CN(C)C(=O)c2cc(NC(=O)Nc3ccc(Cl)cc3)ccc2OC[C@H](C)N(C(=O)Nc2c(C)noc2C)C[C@@H]1C` was -13% [at 8 µM]; that for `Cc1ccc(-c2ccc3c(c2)O[C@H](CN(C)Cc2cccnc2)[C@@H](C)CN([C@H](C)CO)S3(=O)=O)cc1` was 31.7%; that for `CO[C@@H]1CN(C)C(=O)c2ccc(NS(=O)(=O)c3ccc(C)cc3)cc2OC[C@@H](C)N(C(=O)NC(C)C)C[C@H]1C` was 14.4%.
Take `CCCN1C[C@H](C)[C@H](OC)CN(C)C(=O)c2cc(NC(=O)CC)ccc2OC[C@@H]1C`: the max activity was 7.21% [at 8 µM].
As for `O=C(C[C@@H]1C=C[C@@H](NC(=O)Cc2ccccn2)[C@H](CO)O1)NCCCN1CCOCC1`, the max activity is 2.76% [at 0.5 µM].
Turning to `CC(C)CC#Cc1ccc2c(c1)O[C@@H](CN(C)Cc1ccncc1)[C@H](C)CN([C@@H](C)CO)S2(=O)=O`, the max activity was 29.7%.
The same measure for `COc1ccc(-c2ccc([C@@H]3[C@@H](CO)N(C(=O)C4CCCC4)[C@H]3C#N)cc2)cc1`: 25% [at 7.5 µM]; for `CCCC(=O)Nc1ccc2c(c1)C(=O)N(C)C[C@H](OC)[C@H](C)CN(Cc1ccc(F)cc1)[C@@H](C)CO2`: 17.3%; for `COc1cccc(C#Cc2cnc3c(c2)C(=O)N([C@@H](C)CO)C[C@H](C)[C@@H](CN(C)C)O3)c1`: -9.5% [at 1.95 µM].
Consider `COc1cccc(C#Cc2cnc3c(c2)C(=O)N([C@H](C)CO)C[C@@H](C)[C@H](CN(C)C)O3)c1`, for which the max activity is 6.76%.
Turning to `CC(=O)N(C)C[C@H]1Oc2ncc(C#Cc3ccccc3F)cc2C(=O)N([C@@H](C)CO)C[C@@H]1C`, the max activity is 60.6%.
The value for `C[C@@H]1CN([C@H](C)CO)C(=O)c2cc(C#Cc3ccccc3F)cnc2O[C@@H]1CN(C)C(=O)C1CCOCC1` was 17.1%; that for `CCNC(=O)C[C@H]1C=C[C@H](NS(=O)(=O)c2ccc(F)cc2)[C@H](CO)O1` was -12%.
The same measure for `O=C(C[C@@H]1C[C@H]2c3cc(NC(=O)Nc4ccc(C(F)(F)F)cc4)ccc3O[C@H]2[C@@H](CO)O1)NCc1ccc2c(c1)OCO2`: -23.2% [at 8 µM].
The same measure for `CO[C@@H]1CN(C)C(=O)c2ccc(NS(=O)(=O)c3ccccc3C)cc2OC[C@@H](C)N(S(C)(=O)=O)C[C@H]1C`: -12.6% [at 8 µM]; for `C[C@@H]1CN([C@@H](C)CO)S(=O)(=O)c2ccc(C#Cc3ccc(F)cc3)cc2O[C@@H]1CN(C)C(=O)NC1CCCCC1`: -4.75% [at 8 µM].
`C[C@@H]1CN([C@@H](C)CO)C(=O)c2cc(NS(=O)(=O)c3ccc(Cl)cc3)ccc2O[C@@H]1CN(C)Cc1ccccc1`: the max activity was 18.9%.
Take `CO[C@@H]1CN(C)C(=O)c2ccc(NC(=O)C3CCC3)cc2OC[C@H](C)N(C(=O)CN(C)C)C[C@@H]1C`: the max activity is -13.6% [at 0.5 µM].
The same measure for `CO[C@H]1CN(C)C(=O)c2cc(NC(=O)C3CCOCC3)ccc2OC[C@@H](C)N(C(=O)c2ccccc2)C[C@H]1C`: -10.4% [at 1.95 µM]; for `CO[C@H]1CN(C)C(=O)c2cc(NC(=O)C3CC3)ccc2OC[C@H](C)N(C(=O)c2ccccn2)C[C@@H]1C`: 5.91%.
The value for `CO[C@H]1CN(C)C(=O)c2cc(NC(=O)C3CCOCC3)ccc2OC[C@H](C)N(C(=O)c2ccccc2)C[C@H]1C` was -6.51%; that for `CO[C@@H]1CN(C)C(=O)c2cc(NC(=O)C3CCOCC3)ccc2OC[C@H](C)N(C(=O)c2ccccc2)C[C@H]1C` was -8.41% [at 0.5 µM]; that for `CO[C@H]1CN(C)C(=O)c2ccc(NC(=O)C3CCC3)cc2OC[C@H](C)N(C(=O)CN(C)C)C[C@H]1C` was -8.4%.
The same measure for `C[C@H]1CN([C@@H](C)CO)S(=O)(=O)c2ccc(C#CCC3CCCC3)cc2O[C@@H]1CN(C)C(=O)CC1CC1`: 19.7% [at 8 µM]; for `CO[C@H]1CN(C)C(=O)c2ccc(NC(=O)c3nc4ccccc4s3)cc2OC[C@H](C)N(Cc2cccnc2)C[C@H]1C`: 37.7%; for `CO[C@@H]1CN(C)C(=O)c2cc(NC(=O)Nc3ccccc3Cl)ccc2OC[C@@H](C)N(S(C)(=O)=O)C[C@H]1C`: -12.2% [at 0.5 µM].
Regarding `O=C(CN1CCOCC1)N[C@@H]1CC[C@@H](CCNS(=O)(=O)c2ccccc2F)O[C@@H]1CO`, the max activity is -8.89% [at 0.5 µM].
The value for `C[C@@H]1CN([C@@H](C)CO)C(=O)c2ccccc2-c2ccccc2CO[C@H]1CN(C)S(=O)(=O)c1ccc(Cl)cc1` was 33.2% [at 35 µM].
The same measure for `C[C@H](CO)N1C[C@H](C)[C@H](CN(C)S(=O)(=O)c2ccccc2)Oc2ccc(NC(=O)Nc3cccc4ccccc34)cc2C1=O`: -17.7% [at 8 µM].
The value for `C[C@H](CO)N1C[C@H](C)[C@@H](CN(C)Cc2ccc3c(c2)OCO3)Oc2c(NC(=O)Nc3ccc(C(F)(F)F)cc3)cccc2C1=O` was 43.3%; that for `C[C@@H]1CN([C@H](C)CO)C(=O)c2cccc(NC(=O)Nc3ccc(C(F)(F)F)cc3)c2O[C@H]1CN(C)Cc1ccc2c(c1)OCO2` was 43.4% [at 8 µM]; that for `C[C@H](CO)N1C[C@H](C)[C@H](CN(C)C(=O)NC2CCCCC2)Oc2c(NC(=O)Nc3ccc(C(F)(F)F)cc3)cccc2C1=O` was 35.7% [at 1.95 µM].
Turning to `C[C@@H]1CN([C@@H](C)CO)C(=O)c2cccc(NC(=O)Nc3ccc(F)cc3)c2O[C@H]1CN(C)CC1CCCCC1`, the max activity was 13.5% [at 8 µM].
On to `CCCC(=O)Nc1ccc2c(c1)OC[C@H](C)N(CCc1ccccc1)C[C@@H](C)[C@@H](OC)CN(C)C2=O`, for which the max activity is -11.5% [at 0.5 µM].
The value for `C[C@@H]1CN([C@@H](C)CO)C(=O)Cc2cc(N(C)C)ccc2O[C@H]1CN(C)Cc1ccc(-c2ccccc2)cc1` was 20.5% [at 8 µM].
The same measure for `C#CCNC(=O)C1=C[C@H](c2cn(C(C)=O)c3ccccc23)C[C@H](OCc2ccc(CO)cc2)O1`: -9.52% [at 0.5 µM]; for `O=C(N[C@H]1C=C[C@@H](CC(=O)N2CCOCC2)O[C@@H]1CO)c1cccc(F)c1`: -5.96%.
The same measure for `C[C@@H]1CCCCO[C@H](CN(C)CC2CC2)[C@H](C)CN([C@@H](C)CO)C(=O)c2cc(NC(=O)Nc3cccc4ccccc34)ccc2O1`: 13.7%; for `CCc1cnc(N2[C@H](CO)[C@H](c3ccc(C#CC(C)C)cc3)[C@@H]2C#N)s1`: 17% [at 1.95 µM].
Turning to `CC(C)CC#Cc1ccc2c(c1)O[C@H](CN(C)Cc1cccnc1)[C@@H](C)CN([C@H](C)CO)S2(=O)=O`, the max activity is 42.9%.
The same measure for `CC(C)Cc1ccc(CN2CC[C@@H](NC(=O)c3ccccc3)C2)cc1`: 20.1% [at 8 µM].
For the compound `C[C@H](CO)N1C[C@H](C)[C@@H](CN(C)C(=O)Nc2ccc(C(F)(F)F)cc2)Oc2c(NC(=O)c3ccc(-c4nccs4)cc3)cccc2C1=O`, the max activity was 7.84%.
The same measure for `Cc1ccc(S(=O)(=O)N[C@H]2CC[C@H](CCNS(=O)(=O)Cc3ccccc3)O[C@H]2CO)cc1`: -13.6% [at 7.5 µM]; for `O=C(NCC[C@@H]1CC[C@H](NC(=O)Nc2cc(F)ccc2F)[C@H](CO)O1)Nc1ccc(Cl)cc1`: -10.4% [at 0.5 µM]; for `CC(C)NC(=O)NCC[C@H]1CC[C@@H](NS(=O)(=O)c2ccc(Oc3ccccc3)cc2)[C@@H](CO)O1`: 13.9% [at 35 µM].
Consider `O=S(=O)(NCC[C@H]1CC[C@H](NS(=O)(=O)c2ccccc2Cl)[C@H](CO)O1)c1ccc(Cl)cc1`, for which the max activity is 10% [at 7.5 µM].
The same measure for `CC(C)NC(=O)NCC[C@H]1CC[C@@H](NS(=O)(=O)c2ccc(Oc3ccccc3)cc2)[C@H](CO)O1`: 9.67%; for `O=C(C[C@@H]1CC[C@H](NC(=O)Nc2cc(F)ccc2F)[C@H](CO)O1)NCc1ccc2c(c1)OCO2`: 4.18% [at 8 µM]; for `CC(C)CC#Cc1ccc2c(c1)O[C@@H](CN(C)C(=O)c1ccccc1)[C@@H](C)CN([C@@H](C)CO)S2(=O)=O`: 35.1%.
On to `CC(=O)N(C)C[C@H]1Oc2ncc(-c3ccc(C#N)cc3)cc2C(=O)N([C@H](C)CO)C[C@H]1C`, for which the max activity is -10.1% [at 1.95 µM].
Turning to `CO[C@H]1CN(C)C(=O)c2cc(NS(=O)(=O)c3cccc(F)c3)ccc2OC[C@H](C)N(Cc2cc(F)ccc2F)C[C@H]1C`, the max activity was 7.97%.
